# Measured values published in PubChem BioAssay (EPA / NIEHS).
# Results filed as inconclusive are left out. Calls of active or inactive are those of the source. How the source made its calls: active means hit-call score of the fitted dose curve at least 0.9, where 1 is the maximum; inconclusive means response in the unintended direction; inactive means score below 0.9.
# Biological target: Nuclear receptor subfamily 1 group I member 3 (Homo sapiens) (UniProt Q14994)
# Assay: ATG_CAR_TRANS: Attagene TRANS-FACTORIAL HepG2 Assay for human Constitutive Androstane Receptor (CAR) (AID 2282969);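 further: activators raise reporter mRNA above DMSO so AC50 marks induction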
# Conditions: HepG2 Attagene TRANS-FACTORIAL CAR reporter
# Method: ATG_TRANS is a cell-based, multiplexed-readout assay that uses HepG2, a human liver cell line, with measurements taken at 24 hours after chemical dosing in a 24-well plate.ATG_CAR_TRANS is one of 30 assay component(s) measured or calculated from the ATG_TRANS assay. It is designed to make measurements of mRNA induction, a form of inducible reporter, as detected with fluorescence intensity signals by Reverse transcription polymerase chain reaction (RT-PCR) and Capillary electrophoresis technology.Data from the assay component ATG_CAR_TRANS was analyzed into 1 assay endpoint. This assay endpoint, ATG_CAR_TRANS, was analyzed in the positive analysis fitting direction relative to DMSO as the negative control and baseline of activity. Using a type of inducible reporter, measures of mRNA for gain-of-signal activity can be used to understand the reporter gene at the transcription factor-level as they relate to the gene NR1I3. Furthermore, this assay endpoint can be referred to as a primary readout, because this assay has produced multiple assay endpoints where this one serves a reporter gene function. To generalize the intended target to other relatable targets, this assay endpoint is annotated to the nuclear receptor intended target family, where the subfamily is non-steroidal.
# Human liver HepG2 cells are transiently transfected with multiple reporter transcription units (MRTUs) in 6-well plates using FuGene 6 reagent (Roche; 3 ml FuGene/1 mg DNA). The MRTU constructs are regulated by a cis-regulating element (promoter). […] A major difference between the CIS and TRANS system is that in CIS activities of endogenous TFs are measured, whereas the TRANS assay evaluates changes in activities of exogenous, chimeric NR-Gal4 proteins. […] At the end of 24 hour incubation, total RNA was isolated using TriZol reagent (Invitrogen). The isolated RNA is then reverse-transcribed using oligo(dT) primer and Mo-MLV reverse transcriptase (Invitrogen) with DNAse I (Ambion) treatment for 30 min. The one-tenth of the produced cDNA was amplified by PCR using Taq DNA polymerase (Invitrogen) and two reporter sequence-specific primers. The PCR products were fluorescently labeled by primer extension with 6-arboxyfluorescein (6-FAM) 5'-labeled reporter sequence-specific primer (2 min at 95 C, 20 s at 68 C and 10 min at 72 C) and these products were digested with 5U of HpaI (New England Biolabs) for 2h at 37 C. The fragments were purified using Qiaquick PCR columns (Qiagen), analyzed on an ABI 3130xL genetic analyzer (Applied Biosystems) with peak positions identified by using a set of X-rhodamine (ROX)-labeled MapMarker1000 molecular weight standards (BioVentures). The raw capillary electrophoresis data was processed using Attagraph software (Attagene).
# Nuclear receptor subfamily 1 group I member 3 (Homo sapiens), sequence (Q14994 whole entry, looked up): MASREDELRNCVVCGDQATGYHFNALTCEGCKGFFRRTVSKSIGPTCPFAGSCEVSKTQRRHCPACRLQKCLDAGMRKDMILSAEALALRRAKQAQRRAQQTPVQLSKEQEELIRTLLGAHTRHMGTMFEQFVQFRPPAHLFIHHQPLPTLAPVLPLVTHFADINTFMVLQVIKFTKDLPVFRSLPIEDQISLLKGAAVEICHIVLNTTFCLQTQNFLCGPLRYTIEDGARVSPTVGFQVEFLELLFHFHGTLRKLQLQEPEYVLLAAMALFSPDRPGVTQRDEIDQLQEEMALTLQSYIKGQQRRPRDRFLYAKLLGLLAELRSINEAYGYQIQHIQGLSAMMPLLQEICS
row,SMILES,outcome
1,COc1nc(C)nc(NC(=O)NS(=O)(=O)c2ccccc2OCCCl)n1,inactive
2,CCC(O)=C1C(=O)CC(C(=O)O)CC1=O (centres undefined),inactive
3,COCCO,inactive
4,CCCCOCCOCCOCc1cc2c(cc1CCC)OCO2,inactive
5,N#CSCSc1nc2ccccc2s1,inactive
6,CCOC(=O)C(C)Oc1ccc(Oc2cnc3cc(Cl)ccc3n2)cc1 (centres undefined),inactive
7,CCCN(CCC)C(=O)SCC,inactive
8,CCCN(CCC)c1c([N+](=O)[O-])cc(C(F)(F)F)c(N)c1[N+](=O)[O-],inactive
9,COC(=O)c1ccc(CNS(C)(=O)=O)cc1S(=O)(=O)NC(=O)Nc1nc(OC)cc(OC)n1,inactive
10,CCOC(=O)C(C)Oc1ccc(Oc2nc3ccc(Cl)cc3o2)cc1 (centres undefined),inactive
11,N[C@@H](Cc1cc(I)c(Oc2ccc(O)c(I)c2)c(I)c1)C(=O)O,inactive
12,CCCOC(=O)NCCCN(C)C,inactive
13,CCCCC(CC)COC(=O)c1ccccc1C(=O)O (centres undefined),inactive
14,O=C(O)C1(C(=O)Nc2ccc(Cl)cc2Cl)CC1,inactive
15,CCCCOC(=O)[C@@H](C)Oc1ccc(Oc2ccc(C(F)(F)F)cn2)cc1,inactive
16,CCN(Cc1c(F)cccc1Cl)c1c([N+](=O)[O-])cc(C(F)(F)F)cc1[N+](=O)[O-],inactive
17,COC(=O)c1cccc(C)c1S(=O)(=O)NC(=O)Nc1nc(OCC(F)(F)F)nc(N(C)C)n1,inactive
18,O=C(c1ccc(O)cc1O)c1ccc(O)cc1O,inactive
19,O=C(O)c1ccccc1,inactive
20,COC(=O)c1ccccc1S(=O)(=O)NC(=O)Nc1nc(OC(F)F)cc(OC(F)F)n1,inactive

row,SMILES,outcome
1,CCCCOC(=O)C(C)Oc1ccc(Oc2ccc(C(F)(F)F)cn2)cc1 (centres undefined),inactive
2,CCCOC(=O)c1ccc(C(=O)OCCC)nc1,inactive
3,CC1(C)C(C=C(Cl)Cl)C1C(=O)OCc1cccc(Oc2ccccc2)c1 (centres undefined),inactive
4,CCOC(=O)[C@H](C)Oc1ccc(Oc2nc3ccc(Cl)cc3o2)cc1,inactive
5,c1ccc(Nc2ccccc2)cc1,inactive
6,CCOC(=O)c1ccc(O)cc1,inactive
7,C=CCOC(Cn1ccnc1)c1ccc(Cl)cc1Cl (centres undefined),inactive
8,CCC(C)OC(=O)N1CCCCC1CCO (centres undefined),inactive
9,OB(O)O,inactive
10,COc1c(Cl)ccc(Cl)c1C(=O)O,inactive
11,CCNc1nc(N)nc(Cl)n1,inactive
12,CCOC(=O)NCCOc1ccc(Oc2ccccc2)cc1,inactive
13,O=C(c1ccccc1)C1CCCCC1,inactive
14,CC(C)(c1ccc(O)cc1)c1ccc(O)cc1,inactive
15,CC(=O)S[C@@H]1CC2=CC(=O)CC[C@]2(C)[C@H]2CC[C@@]3(C)[C@@H](CC[C@@]34CCC(=O)O4)[C@H]12,inactive
16,CCSC(=O)N(CC(C)C)CC(C)C,inactive
17,CN(C)C(=O)Nc1ccc(Cl)c(Cl)c1,inactive
18,CCCCC(CC)CN1C(=O)C2C3C=CC(C3)C2C1=O (centres undefined),inactive
19,CC(C)CCCCCCc1ccc(O)cc1,inactive
